In the library only some 8.3% were active in any assay of this set; here they are far more common.
VP16 counter – Gal4-VP16 reporter inhibition counter-screen; Drosophila S2 Gal4-VP16 UAS-luciferase, luminescence, 20 h; Potency, µM (top dose mostly 53.6 µM), inactives show at the top dose activity, negative = inhibition, usual class: inhibitors; actives 3.5% (n = 310,000);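 note: Gal4-VP16 expression switched on by copper sulfate through the metallothionein promoter; potency is the fitted concentration of half-maximal effect; % is set by controls: 0 for no effect and ±100 for the full control effect; nearly all actives have a fitted effect of over 50% in size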
RORg inh – blocks mouse ROR gamma transcriptional activity; P51450; Drosophila S2 Gal4-RORgamma UAS-luciferase reporter, 20 h; Potency, µM (series often up to 53.6 µM), for inactives: top-dose activity change, negative = inhibition, most hits filed as inhibitors; actives 5.4% (n = 310,000); AID 2551; note: potency is the fitted concentration of half-maximal effect; % is set by controls: 0 for no effect and ±100 for the full control effect; nearly all actives have a fitted effect of over 60% in size
Target sequence (P51450 whole entry, looked up, the tested form may be a part): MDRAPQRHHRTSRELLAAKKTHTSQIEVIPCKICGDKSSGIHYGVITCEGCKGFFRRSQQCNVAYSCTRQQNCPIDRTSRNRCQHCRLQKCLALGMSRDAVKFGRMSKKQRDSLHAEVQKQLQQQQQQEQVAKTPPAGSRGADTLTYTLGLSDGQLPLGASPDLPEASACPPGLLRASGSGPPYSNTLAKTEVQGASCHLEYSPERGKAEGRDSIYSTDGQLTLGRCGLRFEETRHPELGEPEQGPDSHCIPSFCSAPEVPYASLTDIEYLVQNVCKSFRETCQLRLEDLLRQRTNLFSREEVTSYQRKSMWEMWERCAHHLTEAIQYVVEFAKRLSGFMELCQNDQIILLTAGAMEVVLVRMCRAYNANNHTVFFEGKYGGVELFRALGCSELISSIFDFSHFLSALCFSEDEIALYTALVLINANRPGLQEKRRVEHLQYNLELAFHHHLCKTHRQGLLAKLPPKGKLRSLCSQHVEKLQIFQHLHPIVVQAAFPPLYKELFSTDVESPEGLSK
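Luciferase reporter read in Schneider cells carrying Gal4-RORγ (mouse) and UAS-Photinus luciferase; cells given compound 1 h before 700 uM copper sulfate induction, then incubated 20 h at ambient temperature.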
Giardia killer – kills Giardia lamblia; Giardia lamblia trophozoite viability; AID 540267; actives 0.15% (n = 340,000); activity change, % at 7.66 µM, hits read low; in the data active = activity change below about -80%; inconclusive = between about -30% and that limit;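 note: parasites exposed to compound for two days anaerobically before the ATP read; % is set by controls: 0 for no effect and ±100 for the full control effect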
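Anaerobic 48 hrs incubation at 37 deg C of 100 trophozoites/well with test compounds; ATPLite 1-Step luminescence, 15-30 min RT, reports cellular ATP as viability.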
Chronic BCR inh – chronic active BCR signaling inhibition. ABC-DLBCL IkBa-CBG/CBR reporter, luminescence ratio, 4 h. Potency, µM (series often up to 46.1 µM), inactives show at the highest dose activity change, negative = inhibition, actives largely listed as inhibitors. actives 0.05% (n = 340,000); active = well fitted inhibition curve with a large enough effect in the signal ratio, with a control signal flat, not every such curve was filed as active; inconclusive = small, poorly fitted or top-dose-only effect, or effect the other way, or a change in a side signal; the % refers to the signal ratio;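 note: potency is the fitted concentration of half-maximal effect; plate controls were basal doxycycline-induced cells for no effect and cells given 10 µM MG132 for full effect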
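Cell line TMD8 (human ABC DLBCL), stably expressing tet-inducible CBG68-IkBa fusion and CBR; IMDM/0.5% FBS; cpd up to 46 uM; dox induction, 4 h, 37C/5% CO2; dual luminescence; green/red ratio; MG132 control.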
SW480 rereplic – inducers of DNA re-replication in SW480 colon cancer cells | SW480 DNA re-replication, Hoechst DNA content imaging, 48 h | Potency, µM (top dose mostly 46.1 µM), for inactives: at the top dose re-replication activation, most hits filed as activators | actives 1.8% (n = 340,000); note: potency is the fitted concentration of half-maximal effect; % of control where 0% means no effect; nearly all actives have a fitted effect of over 55% in size
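Cells (250 per well) received 23 nL compound or DMSO by pin tool and were kept 48 hr at 37 C, 5% CO2. Nuclei were then stained with Hoechst for 40 min and scanned for DNA content.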
MCF10A rereplic – DNA re-replication induction in MCF 10a cells; Potency, µM (top dose mostly 46.1 µM), for inactives: top-dose activity, positive = re-replication, actives largely listed as activators; MCF 10A DNA re-replication, Hoechst nuclear intensity, 48 h; actives 2.9% (n = 350,000); note: potency is the fitted concentration of half-maximal effect; % of control where 0% means no effect; nearly all actives have a fitted effect of over 50% in size
The depositor's hits bear a star; [ ] = another dose, or the depositor's remark. Unless noted, calls come from the whole dose curve; as a rule, active = well fitted curve in the direction sought with a large enough effect; inconclusive = small, poorly fitted or top-dose-only effect, or another doubt; inactive = no such curve, though single readings can be large; an effect the other way counts as inactive or inconclusive.

O=C1NCCCN1Cc1ccc(Cl)cc1 was read as VP16 counter -16%, RORg inh 5%, Giardia killer -18, Chronic BCR inh 1%, SW480 rereplic 0% and MCF10A rereplic -14%.
N#CCCN(C(=O)c1ccco1)c1ccccc1 was read as VP16 counter 9%, RORg inh 1.4µM*, Giardia killer -23, Chronic BCR inh 1%, SW480 rereplic -3%[9.22 µM] and MCF10A rereplic -21%.
For O=C(CSc1nnc(-c2cnccn2)n1Cc1ccco1)c1ccc(Cl)cc1 the results were VP16 counter inconclusive, RORg inh 10µM*, Giardia killer 6, Chronic BCR inh 0%, SW480 rereplic inconclusive and MCF10A rereplic inconclusive.
For COc1ccc(-c2csc(N(CC3CCCO3)C(=O)c3ccco3)n2)cc1 (configuration not stated) the results were VP16 counter -2%, RORg inh 4%, Giardia killer -3, Chronic BCR inh inconclusive, SW480 rereplic inconclusive and MCF10A rereplic 16µM*.
For CC1=C(C(=O)OCc2ccccc2)C(/C=C/c2ccccc2)NC(=S)N1 (configuration not stated) the results were VP16 counter 5.6µM*, RORg inh inconclusive, Giardia killer -6, Chronic BCR inh 10%, SW480 rereplic 10% and MCF10A rereplic 23µM*.
O=[N+]([O-])c1ccc2nc(NCCCO)nc(-c3ccccc3)c2c1 was read as VP16 counter -2%, RORg inh 35%, Giardia killer 12, Chronic BCR inh inconclusive, SW480 rereplic 24% and MCF10A rereplic 15µM*.
`CCCCN(c1nc2ccccc2nc1Cl)S(=O)(=O)c1ccc(C)cc1` gave VP16 counter 2.5µM*, RORg inh -35%, Giardia killer 12, Chronic BCR inh 3%, SW480 rereplic -9% and MCF10A rereplic inconclusive.
`S=c1[nH]nc(Cc2ccccc2)n1Cc1ccco1` gave VP16 counter 13µM*, RORg inh 14µM*, Giardia killer 8, Chronic BCR inh 4%, SW480 rereplic -6% and MCF10A rereplic -5%.
O=S1(=O)N=C(N/N=C/c2ccc(Br)o2)c2ccccc21 was read as VP16 counter 14µM*, RORg inh 6.3µM*, Giardia killer -4, Chronic BCR inh 3%, SW480 rereplic -7% and MCF10A rereplic inconclusive.
Screening C=CCNC(=S)Nc1ccc(C(N)=O)cc1 returned VP16 counter -2%, RORg inh 0%, Giardia killer -1, Chronic BCR inh -1%, SW480 rereplic -2% and MCF10A rereplic -3%.
Screening CN(C)S(=O)(=O)c1ccc(NC(=S)NC(=O)c2cccs2)cc1 returned VP16 counter -82%, RORg inh 8.9µM*, Giardia killer -12, Chronic BCR inh -7%, SW480 rereplic 17% and MCF10A rereplic 10%.
c1cc2c3c(cccc3c1)NC1(CCCC1)N2 was read as Giardia killer 10, SW480 rereplic 0% and MCF10A rereplic 4%.
`COc1ccc(C(=O)OCC(=O)c2c[nH]c3ccccc23)c(OC)c1` gave Giardia killer -15, Chronic BCR inh -14%, SW480 rereplic -3% and MCF10A rereplic 17%.
CN1/C(=C\C=N\NC(=O)c2ccccc2Br)C(C)(C)c2ccccc21 was read as VP16 counter 1.3µM*, RORg inh 0.79µM*, Giardia killer 12, Chronic BCR inh inconclusive, SW480 rereplic -4% and MCF10A rereplic 6%.
Cc1cc(C)cc(OCCN2CCOCC2)c1 was read as Giardia killer -8, Chronic BCR inh 0%, SW480 rereplic 4% and MCF10A rereplic -2%.
`COc1cc2c(cc1OC)C1(NCC2)C(=O)Nc2ccccc21` (configuration not stated) gave VP16 counter 3%, RORg inh 7%, Giardia killer -9, Chronic BCR inh -4%, SW480 rereplic -1% and MCF10A rereplic -2%.
Screening COc1ccc([N+](=O)[O-])cc1NC(=S)NC(=O)C(C)(C)C returned VP16 counter -16%, RORg inh inconclusive, Giardia killer -14, Chronic BCR inh -1%, SW480 rereplic -12% and MCF10A rereplic -1%.
Cc1cccc(OCC(=O)N/N=C2/SCC(=O)N2Cc2ccco2)c1 was read as VP16 counter 6%, RORg inh 2%, Giardia killer -13, Chronic BCR inh 6%, SW480 rereplic 1% and MCF10A rereplic -2%.
For Cc1c(C(=O)N/N=C/c2c(O)ccc3ccccc23)nnn1-c1nonc1N the results were VP16 counter 7.1µM*, RORg inh 4.5µM*, Giardia killer 32, Chronic BCR inh -17%, SW480 rereplic 0.73µM* and MCF10A rereplic -1%.
`COn1c(-n2nc(C)cc2C)nc2ccccc2c1=O` gave VP16 counter 7.1µM*, RORg inh 7.9µM*, Giardia killer -18, Chronic BCR inh -2%, SW480 rereplic -1% and MCF10A rereplic -4%.
`CCCn1c(N)c(C(=O)CSc2nnc(C3CC3)n2C2CC2)c(=O)[nH]c1=O` gave Giardia killer 9, Chronic BCR inh inconclusive, SW480 rereplic 0% and MCF10A rereplic 1%.
OCCN(CCO)c1ccc(C(c2ccccc2Cl)c2ccc(N(CCO)CCO)cc2Cl)c(Cl)c1 was read as VP16 counter inconclusive, RORg inh 14µM*, Giardia killer 9, Chronic BCR inh inconclusive, SW480 rereplic 10% and MCF10A rereplic inconclusive.
`CC(C)c1ccccc1NC(=S)NCC1(N(C)C)CCCCC1` gave VP16 counter inconclusive, RORg inh 16µM*, Giardia killer 17, Chronic BCR inh -6%, SW480 rereplic 4% and MCF10A rereplic 10%.
Cc1ccc(SCc2c(C(=O)N/N=C/c3ccoc3)nnn2-c2nonc2N)cc1 was read as VP16 counter 16µM*, RORg inh 7.9µM*, Giardia killer -24, Chronic BCR inh 7%, SW480 rereplic -1% and MCF10A rereplic 3%.
Screening COc1ccc(N2CCN(C(=O)COC(=O)c3c(-c4ccccc4)noc3C)CC2)cc1 returned Giardia killer -9, Chronic BCR inh -1%, SW480 rereplic -12% and MCF10A rereplic 0%.
